# Bioassay records as filed in PubChem.
# Compounds with a hit are over-represented: about 3.3% of the library has one in this group of screens.
# Sm TGR block: S. mansoni TGR enzyme inhibition. Q962Y6. purified TGR, DTNB reduction, TNB absorbance 405 nm. Potency, µM (titrated, usually from 114 µM), for the others: at the top dose activity change, negative = inhibition, usual class: inhibitors. 3% of 360,000 active; also: % is scaled to controls: 0 for no effect and ±100 for the full control effect; nearly all actives have a fitted effect of over 60% in size
#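 First, TGR (20 nM dispensed) and NADPH were mixed with compound. Second, a 15 min room-temperature incubation followed. Third, further NADPH and then DTNB were added to start the reaction. Finally, TNB absorbance was monitored kinetically.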
# TbPYK inhibitor: inhibitors of Trypanosoma brucei pyruvate kinase. Q57TT1. TbPYK enzyme, Kinase-Glo Plus ATP luminescence, 45 min. Potency, µM (series often up to 76.8 µM), without a hit: at the top dose activity, negative = inhibition, most hits filed as inhibitors. 0.12% of 410,000 active; also: % is scaled to controls: 0 for no effect and ±100 for the full control effect; nearly all actives have a fitted effect of over 50% in size
#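 Luminescence from Kinase-Glo Plus, added after a 45-minute room-temperature reaction, served as the end-point read-out. The enzyme and substrate were preincubated with compound before ADP (130 uM final) initiated turnover. Concentration-effect curves came from normalized qHTS data.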
# LmPK inh: blocks Leishmania mexicana pyruvate kinase activity; Q27686; purified LmPK, Kinase-Glo ATP luminescence, 1 h; Potency, µM (highest dose often 57.5 µM), inactives show at the highest dose activity change, negative = inhibition, hits mostly inhibitors; 0.37% of 290,000 active; AID 1721; also: % is scaled to controls: 0 for no effect and ±100 for the full control effect
# Target sequence (Q27686 whole entry, looked up): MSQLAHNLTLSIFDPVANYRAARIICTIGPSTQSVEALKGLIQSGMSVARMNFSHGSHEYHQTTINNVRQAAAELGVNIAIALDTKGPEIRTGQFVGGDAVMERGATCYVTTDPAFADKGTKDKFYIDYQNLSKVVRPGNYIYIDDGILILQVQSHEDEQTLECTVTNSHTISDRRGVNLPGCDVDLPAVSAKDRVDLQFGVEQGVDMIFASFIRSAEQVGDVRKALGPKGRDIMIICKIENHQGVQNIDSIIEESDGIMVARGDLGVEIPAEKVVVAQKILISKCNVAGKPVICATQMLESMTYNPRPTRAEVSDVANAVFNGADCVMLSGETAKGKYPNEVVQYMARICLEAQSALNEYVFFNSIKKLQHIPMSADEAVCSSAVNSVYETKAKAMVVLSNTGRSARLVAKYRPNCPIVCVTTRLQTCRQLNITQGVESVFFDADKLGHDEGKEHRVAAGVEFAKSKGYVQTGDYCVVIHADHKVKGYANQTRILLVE
#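 Purified LmPK (0.1 nM) converted ADP (0.1 mM) to ATP with PEP (0.5 mM) in imidazole buffer pH 7.2 with KCl and MgCl2, 1 h at room temperature. ATP was read by Kinase-Glo luminescence; data normalized to uninhibited and no-enzyme controls.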
# SARS PLpro yeast: blocks SARS-CoV papain-like protease in a yeast assay; S. cerevisiae expressing SARS-CoV PLpro, growth rescue; Potency, µM (doses to about 32.9 µM), for inactives: top-dose activity, positive = growth rescue, usual class: activators; 0.19% of 330,000 active; calls by dose curve; also: 0% is about no effect; nearly all actives have a fitted effect of over 55% in size
# RE007 growth inh: less growth of the S. pombe RE007 Vpr strain; Potency, µM (top dose mostly 92.2 µM), for the others: at the highest dose activity change, negative = less growth, most hits filed as inhibitors; 0.21% of 360,000 active; AID 651644; S. pombe RE007 Vpr strain, BacTiter-Glo ATP luminescence, 24 h; active = well fitted falling curve with a large enough effect; inconclusive = small, poorly fitted or top-dose-only effect; inactive = no such curve, though single readings can be large or run the other way; also: % is scaled to controls: 0 for no effect and ±100 for the full control effect; nearly all actives have a fitted effect of over 50% in size
#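 Fission yeast strain RE007, carrying one chromosomally integrated HIV-1 vpr copy, was seeded at OD 0.01 in PMG+AL medium with 23 nL pinned compound. After 24 h at 30 °C and 99% humidity, viability was read by BacTiter-Glo luminescence.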
# NS1 function inh: blocks influenza NS1 protein function; AID 2326; Potency, µM (highest dose often 46.1 µM), inactives show at the highest dose activity, positive = more growth; 0.4% of 270,000 active; calls by dose curve; also: actives are rising curves; nearly all actives have a fitted effect of over 50% in size
#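 A cell-based growth assay was used: compounds that relieve NS1-induced slow growth of budding yeast raise OD600. Assay medium was yeast nitrogen base with ammonium sulphate and -URA supplement, pH 6.0, with 2% galactose.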
# * = called active by the depositor; u = inconclusive; x = no result shown; [ ] = remark or other dose. Unless noted, calls follow the shape of the dose curve; as a rule, active = well fitted curve in the direction sought with a large enough effect; inconclusive = small, poorly fitted or top-dose-only effect, or another doubt; inactive = no such curve, though single readings can be large; an effect the other way counts as inactive or inconclusive. Potency is read from the fitted curve at half-maximal effect.
SMILES,Sm TGR block,TbPYK inhibitor,LmPK inh,SARS PLpro yeast,RE007 growth inh,NS1 function inh
Fc1ccccc1NC(=S)Nc1cccnc1,16µM*,0%,2%,1%,-5%,3%
Cc1ccc(C(=O)N2NC(c3ccc(F)cc3)C3C(=O)N(c4ccc(C)cc4)C(=O)C32)cc1 (stereo not drawn),-7%,-3%,2%,-11%,-4%,5%
Cn1c2nc3ccccc3c-2nc2ccccc21,x,-15%,x,x,-24%,x
CC1(C)Cc2c(C#N)c(NC3CCCCC3)nc(-c3ccco3)c2CO1,1.8µM*,x,-13%,-8%,x,-49%
Cc1ccc(CNC(=O)CCS(=O)(=O)c2cc(Br)cc3c2N(C(=O)C2CC2)CC3)o1,28µM*,-12%,3%,2%,-22%,9%
O=C(O)c1ccc(N/N=C/C2=C(N3CCOCC3)C(=C\c3ccccc3)/CC2)cc1,18µM*,-28%,-2%,-1%,u,19%
Cc1c(CC(=O)NCc2ccc(F)cc2)c(=O)oc2cc(O)c(Cl)cc12,9%,-4%,x,x,x,x
CCOc1ccccc1-n1c(=S)sc2c(=O)n(-c3ccc(C)cc3)c(=S)[nH]c21,3%,u,-3%,-3%,5%,x
C/C(=N\NC(=O)c1cc(-c2ccco2)nc2ccccc12)c1cccnc1,10µM*,-1%,9%,-3%,-13%,10%
CC(C)(C)NS(=O)(=O)c1ccc(CCC(=O)NCc2ccc3c(c2)OCO3)cc1,32µM*,2%,0%,-7%,0%,-7%
CCc1ccc2[nH]c(=O)c(C(c3nnnn3CC3CCCO3)N3CCN4CCCC4C3)cc2c1 (stereo not drawn),u,-5%,2%,-2%,-7%,u
O=C(Nc1ccc(C(=O)N2CCN(c3cccc(Cl)c3)CC2)cc1)c1nsc2ccccc12,11%,-4%,x,x,x,x
O=C(/C=C/c1cccs1)NC(=S)NNC(=O)c1ccccc1O,-14%,-9%,3%,u,5%,x
COc1ccc(/C=C/C(=O)OCC(=O)Nc2ccc(N3CCOCC3)cc2)cc1OC,0%,1%,-1%,1%,-10%,4%
Cc1cc(Oc2ccc(N)cn2)cc(C)c1Cl,40µM*,-9%,2%,-1%,28%,0%
CCc1ccc(OCC2c3cc(OC)c(OC)cc3CCN2C(=O)c2ccc(S(=O)(=O)N3CCCC3)cc2)cc1 (stereo not drawn),6%,-4%,x,x,x,x
Cc1ccc2c(c1)c(=O)c1ccccc1n2CCCC(=O)Nc1cc(Cl)ccc1C,16%,-15%,x,x,x,x
Cc1cc2cc(CCNS(=O)(=O)c3ccc(Br)cc3)c(=O)[nH]c2cc1C,-6%,-3%,x,x,x,x
COc1ccc(C(=O)CCS(=O)(=O)c2ccc(C)cc2)cc1,1µM*,4%,-1%,3%,-23%,-1%
O=c1cc(CSc2ccc(Cl)cc2)[nH]c2[nH]n(-c3ccccc3)c(=O)c12,45µM*,0%,0%,6%,10%,14%
O=C(NC(Cc1ccccc1)C(=O)NC(Cc1ccccc1)C(=O)O)c1ccccc1 (stereo not drawn),28µM*,1%,-3%,1%,14%,-3%
C(=NNc1ccc2ccccc2n1)c1ccccn1,x,-16%,x,x,28µM*,x
CCNC(=S)Nc1ccc(Cl)cc1Cl,45µM*,-13%,0%,u,11%,3%
CC(CC(=O)O)(CC(=O)O)c1ccccc1,x,x,x,x,x,6%
O=C(C[n+]1cc(Br)cc(Br)c1)c1ccccc1,11µM*,-5%,5%,5%,-16%,2%
SMILES,Sm TGR block,TbPYK inhibitor,LmPK inh,SARS PLpro yeast,RE007 growth inh,NS1 function inh
CCOC(=O)c1ccc(NC(=O)c2ccc(NC(=O)c3ccccc3)cc2)cc1,5%,1%,1%,3%,-2%,-3%
Cc1cc(Cl)ccc1OCc1n[nH]c(=S)n1C1CCCCC1,0%,u,13µM*,-26%,-18%,22%
COc1ccc2c(Cc3c4ccccc4cc4ccccc34)cncc2c1O,x,x,x,x,x,-41%
Cc1ccc(OCC(=O)N(Cc2ccco2)Cc2ccco2)cc1C,-8%,-1%,x,x,x,x
CC(=O)N1CCN(C(=O)c2ccco2)CC1,-11%,2%,0%,2%,-4%,3%
Cc1nn(-c2ccccc2)c2sc(C(=O)Nc3cccc(Br)c3)cc12,-2%,-1%,x,x,x,x
CC(=O)Oc1cc2oc(=O)cc(C)c2cc1Cl,1%,1%,-6%,0%,-16%,-34%
COc1ccc(S(=O)(=O)NCc2ccco2)cc1-c1nnc2c3ccccc3c(C)nn12,56µM*,4%,-5%,2%,51%,-4%
COc1ccc(Br)cc1CNC(=O)c1cnc2sc(N3CCCCCC3)nn2c1=O,-1%,0%,x,x,x,x
O=C(N/N=C/c1c(O)n(CCC2=CCCCC2)c(=S)[nH]c1=O)c1ccccc1,-14%,-5%,2%,11µM*,10%,u
Cc1ccc(C2C=C(c3ccc(Cl)cc3)Nc3nc(NS(=O)(=O)c4ccccc4)nn32)cc1 (stereo not drawn),32µM*,3%,x,x,x,x
O=C1c2ccccc2C(=O)N1CCC(c1ccc(F)cc1)c1ccco1 (stereo not drawn),40µM*,-2%,0%,-18%,-16%,-57%
COc1ccc(OC)c(CCNC(=O)Cn2sc3nc(C)cc(C)c3c2=O)c1,u,x,-1%,-18%,x,u
CC(=O)N1CCc2c(sc3c2c(=O)n(CCc2ccccc2)c(=O)n3Cc2ccc(F)cc2)C1,5%,0%,x,x,x,x
O=Nc1c(O)n(Cc2ccc(Cl)cc2)c2ccccc12,-8%,1%,3%,-27%,13%,-86%
Cc1cc(C)cc(Nc2ncc3c(n2)CC(c2ccco2)CC3=O)c1 (stereo not drawn),50µM*,1%,-1%,-22%,-4%,-80%
C=CC[N+]1(C)CC[C@]23c4c5ccc(O)c4O[C@H]2C(=O)CC[C@@]3(O)[C@H]1C5 (stereo partly drawn),50µM*,-20%,x,x,-2%[18.4 µM],x
c1ccc(C(c2ccccc2)N2CCN(Cc3nc(-c4cnccn4)no3)CC2)cc1,25µM*,1%,6%,-3%,-4%,1%
CC(=O)O[C@@]12CO[C@@H]1C[C@H](O)[C@@]1(C)C(=O)[C@H](O)C3=C(C)[C@@H](OC(=O)[C@H](O)[C@@H](NC(=O)OC(C)(C)C)c4ccccc4)C[C@@](O)([C@@H](OC(=O)c4ccccc4)[C@H]21)C3(C)C,x,0%,x,x,x,x
